40 compounds from ChEMBL document CHEMBL3988442, “University of Dundee, Small-Polar-MMV Screening Library” (2021) can be followed below.

This assay concerns the target AMP-activated protein kinase, AMPK (Homo sapiens) (UniProt P54646+O43741+P54619+Q9UGJ0+Q9Y478+Q13131+Q9UGI9). Description: AMP-dependent Kinase enzyme assay. An in vitro enzyme assay that detects ADP turnover that is directly proportional to AMPK activity. This uses naive AMPK that is activated during the assay with MK-8722. The assay is classed as functional. Also noted: scale not given: direction of the effect not stated beside the values. The note with it: 30 µM.
For `COc1cccc([C@@]2(O)CC[C@@H]3CN(C(=O)c4c[nH]nc4C)C[C@@H]32)c1`, the Percent Effect is 10.8%.
Take `COc1ccc(CN2CC[C@@]3(O)CCCC[C@H]3C2)cc1C(=O)O`: the Percent Effect was -10%.
For the compound `CCc1c(C)nn2c(O)cc(C3CCN(C(=O)c4ccn(C)n4)C3)nc12` (stereo not given), the Percent Effect is -4.46%.
With `CC(OCC1CC1)C(=O)Nc1cccc(C(=O)Nc2ccccn2)c1` (stereo not given) the figure was 23.1%; with `O=C(CNC(=O)c1ccccc1F)NCc1ccccn1`, 0.147%.
The value for `CCc1ncc(CN2CCOC(Cc3cccc(F)c3)C2)cn1` (stereo not given) was 6.71%; that for `CC(C)c1ocnc1C(=O)Nc1cccc(Cn2ccccc2=O)c1` was 8.27%.
The value for `c1ccc(CCN2CCN(C3CCOC4(CCOCC4)C3)CC2)cc1` (stereo not given) was -8.46%; that for `COc1cccc(CN(C)Cc2c(C)noc2C)c1OC` was 18.1%; that for `Cc1cc(CC(=O)NC2CCCN(c3ccccc3Cl)C2=O)n[nH]1` (stereo not given) was 4.62%.
Consider `COc1cc(Br)c(CNc2ccn(CCC(N)=O)n2)cc1OC`, for which the Percent Effect worked out at 3.74%.
For `c1cncc(OC2CCN(CCn3cc4ccccc4n3)CC2)c1`, the Percent Effect came out at 13.1%.
With `CCCN(CCc1ccccn1)C(=O)Cn1cnnn1` the figure was 4.35%; with `CC(O)C(=O)N1CCC(c2[nH]ncc2-c2ccccc2)CC1` (stereo not given), -11.2%.
As to `O=C(COc1ccc(F)cc1F)N1CCOCC(O)(CN2CCCC2)C1` (stereo not given), the Percent Effect is 8.54%.
The value for `CSCCC(NC(N)=O)C(=O)NCc1ccc(-n2cccn2)cc1` (stereo not given) was 0.578%; that for `Cc1[nH]nc(CCC(=O)N2CCc3c(nc[nH]c3=O)C2)c1C` was 4.58%.
On to `Cn1ncc2c(NC3CCC3)nc(-c3ccncc3)nc21`, for which the Percent Effect was 87.5%.
With `CC(=O)c1cnc(NCCCN2CCOCC2)nc1C` the figure was -7.41%; with `Cn1cnc(S(=O)(=O)N2CCCCc3ccccc32)c1`, -0.149%.
`COc1ccc(N2CCN(C(=O)CCCc3cn[nH]c3)CC2=O)cc1`: the Percent Effect is -3.84%.
The value for `Cn1ncc2c1CCCC2NCc1cccnc1` (stereo not given) was 5.94%; that for `Clc1ccc(COCC2CCN(Cc3ccccn3)CC2)cc1` was 4.9%.
With `CC(C)C(NC(=O)C1CC1)c1cc(O)nc(-c2cccnc2)n1` (stereo not given) the figure was 6.3%.
With `CN(CC(=O)NC(C)(C)C)Cc1cccc2c1OCCO2` the figure was -9.42%; with `COc1ccc(-c2cccc3c2OC(CN)C3)cc1F` (stereo not given), 0.444%.
Take `CN1CCC(c2n[nH]c(=O)n2-c2cccc(Cl)c2)CC1`: the Percent Effect is 65.1%.
The value for `Cc1nc2c(c(N3CCCOCC3)n1)CCN(c1nccs1)CC2` was -16.9%; that for `Cc1ccccc1OCCn1cnc2oc(C)c(C(=O)O)c2c1=O` was 14.5%; that for `CC(=O)c1ccc(-c2cnn(CC(=O)Nc3cc(C)nn3C)c2)nc1` was 0.263%.
Regarding `CCCN1CCC(N2CCC(Cn3cc(CC(C)O)nn3)CC2)CC1` (stereo not given), the Percent Effect was -7.12%.
With `Cc1c(NC(=O)c2cnc[nH]2)cccc1C(=O)NC(C)(C)C` the figure was 15%; with `CN(Cc1ccccc1)S(=O)(=O)N1C[C@@H](C(=O)O)[C@H](C2CC2)C1`, 3.92%.
With `COc1ccc(CCC(=O)N2CCN(c3nc(C)ns3)CC2)cc1` the figure was -3.26%.
`Cc1cnn(C2CN(CCOc3cccc(C#N)c3)C2)c1`: the Percent Effect was 3.61%.
With `CN(C)Cc1cccc(-c2cccnc2C(=O)NCc2cn(C)cn2)c1` the figure was 23.4%; with `CC(Cn1ccnc1)NC(=O)NCCN1CCCCCC1=O` (stereo not given), 0.204%; with `CCN1CC(COC(=O)c2cc(C)nn2CC)CC1=O` (stereo not given), 5.06%.
The value for `CCCC1c2ccccc2CCN1CCS(C)(=O)=O` (stereo not given) was -0.239%.
With `CN(C)c1ncccc1N(C)C(=O)Cn1cc(-c2ccccc2)nn1` the figure was -17.2%.
